From the supplement of paper PMC13380429

Tested on: Vero E6 infected with SARS-CoV-2
Test: morphology score (similarity to uninfected cells); higher = more like uninfected cells
Conditions: 24 h

| Structure (SMILES) | morphology score |
| --- | --- |
| c1cnc2c([O][Ga]([O]c3cccc4cccnc34)[O]c3cccc4cccnc34)cccc2c1 [gallium-triquinolin-8-olate] (10 µM) | 0.775 |
| O=C(NCCCCCCNC(=O)ON=C1CCCCC1)ON=C1CCCCC1 (10 µM) | 0.11 |
| Cc1ccc([N+](=O)[O-])cc1S(=O)(=O)N(C)C (10 µM) | 0.0445 |
| N#Cc1c(N(CC(=O)O)CC(=O)O)sc(C(=O)O)c1CC(=O)O [Strontium Ranelate] (10 µM) | -0.000723 |
| Fc1ccc(-c2nc3n(c2-c2ccncc2)CCS3)cc1 (10 µM) | 0.209 |
| Cc1ccc(C(=O)c2ccc(CC(=O)O)n2C)cc1 [tolmetin] (10 µM) | 0.0813 |
| C[C@@H]1CCCN1CCc1cc2cc(-c3ccc(C#N)cc3)ccc2o1 (10 µM) | 0.44 |
| CCOc1ccccc1C(=O)O [2-ethoxybenzoic-acid] (10 µM) | 0.0437 |
| CC(NC(=O)c1ccccc1/N=C/c1c(O)ccc2ccccc12)c1ccccc1 (stereo unspecified) [sirtinol] (10 µM) | 0.0701 |
| CC(C)(C)c1cc(C=C(C#N)C#N)cc(Br)c1O (10 µM) | 0.14 |
| CCC(=N\O)/C(C)=C/c1ccc(F)cc1 (10 µM) | 0.0411 |
| CN1CCN(c2nc(C3=C(c4c[nH]c5ccccc45)C(=O)NC3=O)c3ccccc3n2)CC1 [sotrastaurin] (10 µM) | 0.0619 |
| CC(C)c1ccc(C(=O)N=C(N)N)cc1S(C)(=O)=O [cariporide] (10 µM) | 0.169 |
| CC1=C(/C=C/C(C)=C/C=C/C(C)=C/C(=O)Nc2ccc(O)cc2)C(C)(C)CCC1 [fenretinide] (10 µM) | -0.442 |
| CCN(CC)C(C)C(=O)c1ccccc1 (stereo unspecified) [amfepramone] (10 µM) | 0.016 |
| N=C(N)NS(=O)(=O)c1ccc(N)cc1 [sulfaguanidine] (10 µM) | 0.00117 |
| CN1CC[C@H](c2c(O)cc(O)c3c(=O)cc(-c4ccccc4Cl)oc23)[C@H](O)C1 [alvocidib] (10 µM) | -0.17 |
| CC[C@H](CO)Nc1nc(NCc2ccccc2)c2ncn(C(C)C)c2n1 [roscovitine] (10 µM) | -0.0602 |

| Structure (SMILES) | morphology score |
| --- | --- |
| COc1ccc(C(Cl)=C(c2ccc(OC)cc2)c2ccc(OC)cc2)cc1 [chlorotrianisene] (10 µM) | 0.0843 |
| O=C(CCCCCCC(=O)Nc1cccnc1)NO [pyroxamide] (0.833333 µM) | 0.0384 |
| CC(CC(C(N)=O)(c1ccccc1)c1ccccc1)N(C)C (stereo unspecified) [aminopentamide] (10 µM) | 0.0885 |
| CC(C)(O)C(Cl)(Cl)Cl [chlorobutanol] (10 µM) | 0.123 |
| O=C(O)c1ccc2c(c1)C(=O)N(c1cccc(Oc3ccc([N+](=O)[O-])cc3)c1)C2=O (10 µM) | 0.173 |
| NNc1nncc2ccccc12 [hydralazine] (10 µM) | -0.0789 |
| CCn1c(-c2nonc2N)nc2cnc(Oc3cccc(NC(=O)c4ccc(OCCN5CCOCC5)cc4)c3)cc21 (10 µM) | 0.306 |
| Cc1ccccc1-c1cc(N2CCN(C)CC2)ncc1N(C)C(=O)C(C)(C)c1cc(C(F)(F)F)cc(C(F)(F)F)c1 [netupitant] (10 µM) | 0.112 |
| Cc1cc(I)ccc1Nc1c(C(=O)NOCC2CC2)cc(F)c(F)c1F (10 µM) | 0.0652 |
| CCC(=O)N[C@@H]1Cc2ccccc2[C@H](c2ccccc2)C1 (10 µM) | -0.0816 |
| O=C(Nc1ccccc1C(=O)Nc1ccc(CCO)cc1)c1ccc([N+](=O)[O-])cc1 (10 µM) | -0.0336 |
| N#CC(=C(/N)Sc1ccccc1N)/C(C#N)=C(/N)Sc1ccccc1N (10 µM) | -0.197 |
| CC1(C)N=C(N)N=C(N)N1OCCCOc1cc(Cl)c(Cl)cc1Cl (10 µM) | 0.205 |
| Cc1ccc(-c2cc(C(F)(F)F)nn2-c2ccc(S(N)(=O)=O)cc2)cc1 [celecoxib] (10 µM) | 0.193 |
| COc1ccc2c(c1)[C@]13CCCC[C@@H]1[C@H](C2)N(C)CC3 [dextromethorphan] (10 µM) | -0.0426 |
| CC(C)C[C@H](NC(=O)CNC(=O)c1cc(Cl)ccc1Cl)B1OC(=O)C(CC(=O)O)(CC(=O)O)O1 (0.833333 µM) | -0.0464 |
| O=C(O)[C@H]1CN(C/C=C/P(=O)(O)O)CCN1 [midafotel] (10 µM) | 0.0949 |
| CO[C@H]1C[C@@H]2CC[C@@H](C)[C@@](O)(O2)C(=O)C(=O)N2CCCC[C@H]2C(=O)O[C@H]([C@H](C)C[C@@H]2CC[C@H](n3cnnn3)[C@H](OC)C2)CC(=O)[C@H](C)/C=C(\C)[C@@H](O)[C@@H](OC)C(=O)[C@H](C)C[C@H](C)/C=C/C=C/C=C/1C [zotarolimus] (0.833333 µM) | -0.292 |
